The results in this text go back to PubChem BioAssay AID504727 (Broad Institute, 2011).

Activity calls are given as the source filed them.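 The calls were made as follows: active = fitted half-maximal concentration AC50 at or below ten times the highest valid tested dose, with signal falling as DNA is displaced (actives reach about 34 µM in these data); inconclusive = flat fit at moderate signal loss, or poor fit quality; inactive = the rest, including signal rising instead of falling.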

The nature of the assay: DNA intercalators displacing acridine orange, dose response, artefact control for KSHV LANA DNA-binding inhibitor project, biochemical, fluorescence polarization, cherry-picked samples, set 2 (AID 504727).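 As to activity change, negative = DNA displacement: 0% = median of neutral control wells and -100% = mitoxantrone positive control wells.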 To be noted: AC50: Acridine orange-DNA displacement; series mostly up to 35 µM; activity change, negative = DNA displacement: at the top concentration. (In general: In fluorescence polarisation assays a small probe gives low polarisation when free and higher when bound to something large.)
On to `O=C(CN1C(=O)/C(=C/c2ccco2)SC1=S)Nc1ccc(C(=O)O)c(O)c1`, for which the “activity change, negative = DNA displacement” value (from here on “activity change”) was 5.32% (inactive).
On to `NNc1nc2sc3c(c2c(=O)n1C1CCCCC1)CCN(Cc1ccccc1)C3`, for which the “activity change” value was 3.94% (inactive).
As to `Brc1ccc(-c2noc(COc3ccc4c(c3)CCC4)n2)o1`, the “activity change” value was 4.23% (inactive).
On to `COc1c2c(nc3occc13)C(CCC(C)(C)O)(OC)C(O)CC2` (centres undefined), for which the “activity change” value was 4.96% (inactive).
On the same count and under the same terms, the figure for `COc1cc(CN2CC(=O)N(c3cc(Cl)ccc3C)C2=S)cc(OC)c1OC` is 5.96% (inactive); for `COc1cc(SC)ccc1C(=O)OCC(=O)N1CCN(C(C)=O)CC1` it is 0.039% (inactive); for `CCOC(=O)C1CCCN(C(=O)C2c3ccccc3Oc3ccccc32)C1` (centres undefined) it is -14.3% (inactive).
As to `CCOc1ccccc1N1CCN(C(=O)c2ccc3nc(N)sc3c2)CC1`, the “activity change” value was 5.07% (inactive).
On the same count and under the same terms, the figure for `Cc1ccc(C)c(N2CCN(C(=O)c3cc4ccccn4n3)CC2)c1` is -11.2% (inactive).
Same read-out and setting: the figure for `COc1ccc(N=Nc2nc3ccc(Br)cc3n2C)cc1` is -3.72% (inactive).
For the compound `CCN(Cc1ccccc1)C(=O)c1cccc(S(=O)(=O)N2CCN(Cc3ccccc3)CC2)c1`, the “activity change” value is 6.01% (inactive).
For `CCN(CC)CCCC(C)n1c2nc(=O)[nH]c(=O)c-2nc2cc(Cl)ccc21` (centres undefined), the half-maximal activity concentration (AC50) is 0.316 µM (active).
In the case of `O=C(CCN1C(=O)/C(=C\c2ccco2)SC1=S)Nc1ccc(C(=O)O)c(O)c1`, the “activity change” value was 8.25% (inactive).
On the same count and under the same terms, the figure for `O=C(Nc1cc(Cl)ccc1-n1cncn1)c1cccs1` is 5.05% (inactive); for `CN(C)C(=O)c1ccc(NC(=O)COC(=O)C2(c3ccccc3)CCCC2)cc1` it is 3.07% (inactive).
On the same count and under the same terms, the figure for `C=CCNC(=S)N1CCN(S(=O)(=O)c2ccc(C)cc2)CC1` is 5.53% (inactive).
Still for that read-out and setting: the figure for `CC(C)CN(C(=O)CSc1nncn1C)C1CCS(=O)(=O)C1` (centres undefined) is 3.35% (inactive).
In the case of `O=C1/C(=C/c2ccco2)Oc2c1ccc(O)c2CN1CCCCC1`, the AC50 is 18.9 µM (active).
`O=C(NCCN1CCN(C(=O)c2cccs2)CC1)c1cccs1`: the “activity change” value is 2.49% (inactive).
Still for that read-out and setting: the figure for `CC(C)(C)OC(=O)N1CCC[C@H]1c1nnc(SCc2cccc(Cl)c2)o1` is 4.37% (inactive); for `Cc1ccc(OCC(=O)NC(=S)Nc2cccc(NC(=O)c3ccc(Cl)cc3Cl)c2)cc1` it is 0.722% (inactive).
On the same count and under the same terms, the figure for `COc1ccc(-c2cc(C(F)(F)F)n3ncc(C(=O)N4CCCCC4c4cccnc4)c3n2)cc1` (centres undefined) is 5.21% (inactive).
With `COC(=O)c1sc(C(F)(F)F)c(-c2ccccc2)c1S(=O)(=O)N1CCOCC1`, the “activity change” value is 2.04% (inactive).
For the compound `CN(C)S(=O)(=O)c1cccc(N2C(=O)CC3(CCCCC3)CC2=O)c1`, the “activity change” value was 3.65% (inactive).
`O=C(CSc1cccc2cccnc12)N/N=C/c1ccc(O)cc1`: the “activity change” value is -0.88% (inactive).
The same measure, in the same setting: the figure for `COC(=O)C1CCN(C(=O)COC(=O)Cc2c[nH]c3ccccc23)CC1` is 3.51% (inactive).
On the same count and under the same terms, the figure for `COc1ccc(NC(=O)NS(=O)(=O)c2ccc(C)cc2)cn1` is -15% (inactive); for `Cn1cc(C(=O)c2ccc(Cl)cc2Cl)cc1C(=O)N/N=C(\N)COc1ccccc1` it is 0.996% (inactive).
Still for that read-out and setting: the figure for `N=C1/C(=C\c2ccc(Br)o2)C(=O)N=C2SC(CC(=O)N3CCOCC3)=NN12` is 6.11% (inactive).
On to `Cn1c(=O)c2c(nc(SCC(=O)NCc3ccc4c(c3)OCO4)n2Cc2ccc(Cl)cc2)n(C)c1=O`, for which the “activity change” value was 5.28% (inactive).
Regarding `O=C(N/N=C\c1ccc([N+](=O)[O-])o1)c1cncc(Br)c1`, the “activity change” value was 1.67% (inactive).
Turning to `CCCCN(C(=O)CSc1nnc(-c2ccc(Cl)cc2)o1)c1c(N)n(CC(C)C)c(=O)[nH]c1=O`, the “activity change” value was 6.07% (inactive).
For the compound `COc1ccc(OC)c(-c2c3cc(O)c(=O)cc-3oc3cc(O)c(O)cc23)c1`, the concentration at half-maximal activity (AC50) is 1.62 µM (active).
Still for that read-out and setting: the figure for `CCN(CC)c1ccc2cc(S(=O)(=O)c3ccc(Cl)cc3)c(=O)oc2c1` is 6.87 µM (active); for `Cc1nn(C)c(C)c1N1C(=O)c2cccc3c(N)ccc(c23)C1=O` it is 0.768 µM (active).
With `Cc1nc2c(=O)[nH]c(=S)[nH]c2[nH]c1=O`, the “activity change” value was 9.35% (inactive).
Same read-out and setting: the figure for `CCSc1nnc(Cc2cc(=O)[nH]c(=O)[nH]2)n1-c1ccc(F)cc1` is -3.18% (inactive).
Same read-out and setting: the figure for `NC(=S)COc1ccccc1` is 4.19% (inactive); for `COc1ccc(CCNC(=O)CNC(=O)Cn2ccc3ccccc3c2=O)cc1OC` it is 1.31% (inactive).

Usually AC50 stands for the concentration giving half of the maximal activity seen.
